Screening data: PubChem, The Scripps Research Institute Molecular Screening Center
The list is not random: actives were taken first. Their share in the collection is about 2.3%.
M1 ag = human M1 muscarinic receptor agonists, primary screen, Fluo-8 calcium fluorescence, CHO-K1 cells, HTS | activation, % at 3 µM | CHO-K1 hM1, agonist mode; 0% DMSO, 100% acetylcholine EC100 | 360,000 tested, 0.33% active | Muscarinic acetylcholine receptor M1 (Homo sapiens), P11229;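 active means activation above the run's mean compound activation plus 3 SD, cut at about 16% in these data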;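 further: peak over basal fluorescence ratio within a 140 s kinetic read after compound addition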
Target sequence (P11229 whole entry, looked up): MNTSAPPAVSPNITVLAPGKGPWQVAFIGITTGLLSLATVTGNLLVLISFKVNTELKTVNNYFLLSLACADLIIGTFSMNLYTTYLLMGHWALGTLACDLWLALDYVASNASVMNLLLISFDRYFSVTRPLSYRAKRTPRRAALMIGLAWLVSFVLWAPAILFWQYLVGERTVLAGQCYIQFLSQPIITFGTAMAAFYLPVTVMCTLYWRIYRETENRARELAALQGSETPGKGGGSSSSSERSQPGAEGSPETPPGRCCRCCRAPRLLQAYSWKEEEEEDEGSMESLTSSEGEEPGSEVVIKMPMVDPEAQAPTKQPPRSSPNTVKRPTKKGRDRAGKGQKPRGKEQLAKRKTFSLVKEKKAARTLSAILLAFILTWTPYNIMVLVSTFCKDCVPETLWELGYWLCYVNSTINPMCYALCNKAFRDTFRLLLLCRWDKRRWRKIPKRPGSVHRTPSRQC
CHO-K1 Ca antag = M1 antagonist counterscreen hit in parental CHO-K1 cells | ATP-induced calcium, Fluo-8 fluorescence | 360,000 tested, 0.6% active | AID 602250 | inhibition, % at 3 µM;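 active means inhibition above a per-plate cutoff, the plate's mean sample inhibition plus 3 SD, cut at about 24% in these data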
M1 PAM = human M1 muscarinic receptor positive allosteric modulators, primary screen, CHO-K1 cells, Fluo-8 calcium fluorescence, 1536-well; Muscarinic acetylcholine receptor M1 (Homo sapiens), P11229; CHO-K1 hM1, ACh EC20; 0% = ACh EC20, 100% = maximal ACh; activation, % at 3 µM; 360,000 tested, 0.088% active; in the data active means activation above about 19%, passing the limit was not always enough
CHO-K1 Ca PAM = nonselective calcium activators in parental CHO-K1 cells, primary screen, counter-screen for M1 PAM project, cell-based, Fluo-8 calcium fluorescence, full deck, 1536-well; ATP EC20; 0% at ATP EC20, 100% at ATP max; activation, % at 3 µM; 360,000 tested, 0.02% active; AID 602247, 2012;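 active means activation above the run cutoff, the mean activation of all test compounds plus 3 SD, cut at about 40% in these data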;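 further: peak over basal fluorescence ratio in a 140 s read after ATP addition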
CHO-K1 Ca ag = counter-screen for M1 agonists: effect in parental CHO-K1 cells; Fluo-8 calcium fluorescence; scaled to maximal ATP response, vehicle zero; activation, % at 3 µM; 360,000 tested, 0.48% active; in the data active means activation above about 15%;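 further: untransfected CHO-K1 host cells lacking M1 receptor as counterscreen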
CHRM1 antagonist = human M1 muscarinic receptor antagonists, primary screen, CHO-K1 cells, Fluo-8 calcium fluorescence, 1536-well; 360,000 tested, 1.3% active; inhibition, % at 3 µM; Muscarinic acetylcholine receptor M1 (Homo sapiens), P11229; CHO-K1 hM1, ACh EC80 antagonist;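 active means percent inhibition above its own plate's cutoff, namely the mean of that plate's compound wells plus 3 SD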;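 further: peak over basal fluorescence ratio during 140 s after agonist addition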
Numbers stand for hits; – = inactive; ! = not confirmed by another sample.

SMILES | M1 ag | CHO-K1 Ca antag | M1 PAM | CHO-K1 Ca PAM | CHO-K1 Ca ag | CHRM1 antagonist
c1cc2c(cc1C1CCCN1)OCCCO2 (stereo not given) | – | – | – | – | – | 28
OCC[C@H]1C[C@@H](O)[C@H](O)[C@]2(CCc3ccccc3CO2)O1 | 18 | – | – | – | – | –
O=C(COC(=O)c1ccc(F)cc1F)NCCNC(=O)COC(=O)c1ccc(F)cc1F | – | – | – | – | – | –
CCOC(=O)Nc1ccc2c(c1)N(C(=O)OC)c1ccccc1CC2 | – | – | – | – | – | –
COc1ccc(C(=O)NNC(=S)NC(=O)c2ccc(F)cc2)cc1Br | 88.1 | – | – | – | 66.1 | 34.9
CC(CCc1ccccc1)NC(=O)COC(=O)c1ccccc1O (stereo not given) | – | – | – | – | 16 | –
COc1ccc(Nc2c3ccccc3nc3ccccc23)cc1 | – | – | – | – | 16 | –
O=c1c(O)c(-c2ccc(O)cc2)oc2cc(O)cc(O)c12 | 19 | – | – | – | – | –
O=C(CSc1nnc2ccccn12)NNC(=O)c1cccc(Cl)c1 | – | – | – | – | – | –
CCCCNC(=O)N(O)C1N(/N=C/c2ccccc2OC)C(=S)SC1(C)C (stereo not given) | – | – | – | – | – | –
COc1ccc(C(C)(O)c2nc(-c3ccc(S(C)(=O)=O)cc3)cs2)cc1 (stereo not given) | – | – | – | – | – | –
CCC(=O)N1CCc2cc(S(=O)(=O)CCC(=O)N3CCN(c4ccc(F)cc4)CC3)ccc21 | – | – | – | – | – | –
COc1ccc(C(c2nnnn2C(C)(C)C)N2CCN(C/C=C/c3ccccc3)CC2)cc1 (stereo not given) | – | – | – | – | – | –
O=C(O)c1ccccc1C(=O)c1cccc2c(Br)cccc12 | – | – | – | – | – | –
CC1CCCCC1NC(=O)CCCCn1c(=O)[nH]c2ccsc2c1=O (stereo not given) | – | – | – | – | – | –
CC(=O)c1ccc(NC(=O)CSc2nnc(C3CC3)n2C2CC2)cc1 | – | – | – | – | – | –
C[C@H]1CN=C(N(C)C)N1CCc1ccc(F)cc1 | – | – | – | – | – | –
COc1ccc(/C=C/CN2CCCC(CCC(=O)NCc3ccc(F)c(F)c3)C2)cc1 (stereo not given) | – | – | – | – | – | 84.3
O=C(CC(c1ccccc1)c1cc(Cl)ccc1O)N1CCCC1 (stereo not given) | – | – | – | – | – | –
O=C(COC(=O)CCC(NC(=O)OCc1ccccc1)C(=O)OCC(=O)Nc1ccccc1)Nc1ccccc1 (stereo not given) | – | – | – | – | – | –
Clc1cccc(CNc2ccn3nc(-c4cccs4)cc3n2)c1 | – | – | – | – | – | –
CCN1C(=O)N[C@@H](c2cccc(F)c2)C(C(C)=O)=C1C | – | – | 31 | – | – | –
CCOC(=O)C1CCCN(S(=O)(=O)c2ccc(NC(C)=O)cc2)C1 (stereo not given) | – | – | – | – | – | –
CCOC(=O)c1ccc(NC(=O)Cn2c(-c3nonc3N)nc3ccccc32)cc1 | – | – | – | – | – | –
O=C(CNC(=O)c1ccc(S(=O)(=O)N2CCCC2)cc1)N/N=C/c1c(Cl)cccc1Cl | – | – | – | – | 20 | –
SMILES | M1 ag | CHO-K1 Ca antag | M1 PAM | CHO-K1 Ca PAM | CHO-K1 Ca ag | CHRM1 antagonist
O=C(CC(c1ccccc1O)N1CCCCC1)N1CCCCC1 (stereo not given) | – | – | – | – | – | 70
COc1cc(/C=C2\SC(=S)N(NC(=O)c3ccc(O)c(OC)c3)C2=O)ccc1O | 27 | – | – | – | 17 | –
Cc1cc(NC(=O)COC(=O)c2n[nH]c3ccccc23)no1 | – | 29 | – | – | – | –
COc1ccc(CCn2nnnc2C(CC(C)C)N2CCN(c3ncccn3)CC2)cc1OC (stereo not given) | – | 37 | – | – | – | –
c1ccc(N2CC[N+]3(CCCC3)CC2)nc1 | – | – | – | – | – | 54.5
CN(Cc1ccsc1)C(=O)CCc1nnc(CCCc2ccccc2)o1 | – | – | – | – | – | –
Cc1ccc(-c2ccc(/C=C3\SC(N4CCOCC4)=NC3=O)o2)cc1 | – | – | – | – | – | –
CCN1CCN(c2ccc(S(=O)(=O)N3CCCCC3)cc2NC(=O)Cc2ccccc2)CC1 | – | – | – | – | – | –
CCCCN1CCN=C1N(C)C | – | – | – | – | – | –
CC(=O)c1ccc(N=C2NC(=O)C(CO)(CO)S2)cc1 | – | – | – | – | – | –
CCNC(=O)Nc1cc(S(=O)(=O)Nc2ccc(OC)cc2)ccc1N1CCOCC1 | – | 27.8 | – | – | – | –
CC(=O)c1c(C)[nH]c(C(=O)CN(C)CC(=O)Nc2ccccc2Cl)c1C | – | – | – | – | – | –
CCN(CC)C(=O)N1CCC(NC(=O)Cc2ccccc2)CC1 | – | 26.3 | – | – | – | –
COc1cc(OC)c(Nc2cc(C)nc3nc(C)nn23)cc1Cl | – | – | – | – | – | 103
COC(=O)C(CC(=O)c1ccc(C)cc1)n1nc(C)cc1C (stereo not given) | – | – | – | – | 16 | –
CN(C)c1cccc(C(=O)NCCCSc2ccccc2)c1 | – | – | – | – | – | –
COc1ccccc1NC(=O)N(C)C[C@@H]1OCc2cnnn2CCCC(=O)N([C@@H](C)CO)C[C@H]1C | – | – | – | – | – | –
CC1Cc2ccccc2N1C(=O)CSc1nc2c(c(=O)n(C)c(=O)n2C)n1Cc1ccccc1 (stereo not given) | – | – | – | – | – | 41
COc1ccc(CN2CCC(Cc3ccccc3)CC2)c(C)c1C | – | – | – | – | – | 33
Cc1ccc(-c2nc(Nc3cccc(C)c3)sc2CC(=O)O)cc1 | – | 26.3 | – | – | – | –
NC(=O)c1ccsc1NC(=O)COC(=O)COc1ccccc1[N+](=O)[O-] | – | – | – | – | – | –
CC(C)N=C1SC(CC(=O)Nc2ccccc2)C(=O)N1C(C)C (stereo not given) | – | – | – | – | – | 26
CC1(C(=O)Nc2cnc3ccccc3c2)CCN1Cc1cc2ccccc2o1 (stereo not given) | – | 35 | – | – | – | –
Cc1cc(C)c(O)c(NC(=S)NC(=O)Cc2ccccc2)c1 | 19 | – | – | – | – | –
